Laboratory results: PubChem BioAssay
Results filed as inconclusive are left out. Calls of active or inactive are those of the source.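 Rule for the calls, unless noted: active = normalized viability below 100% at a tested concentration; inactive = the rest.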

Tests used:
[1] = viability loss in pontine glioma line – cell-based, SU-DIPG-XVII, MIPE5.0, CellTiter-Glo, qHTS, dose response (AID 1347060; cut-off not given, nearly all actives have AC50 up to about 26 µM;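 note: cells exposed to compound for 48 hours before viability readout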); conditions: CellTiter-Glo ATP luminescence
[2] = viability loss in pontine glioma line – cell-based, SU-DIPG-XIII, MIPE5.0, CellTiter-Glo, qHTS, dose response (AID 1347064; cut-off not given, nearly all actives have AC50 up to about 23 µM;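 note: cells exposed to compound for 48 hours before the viability read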); conditions: CellTiter-Glo ATP luminescence
[3] = viability loss in pontine glioma line – cell-based, SU-DIPG-XXV, MIPE5.0, CellTiter-Glo, qHTS, dose response (AID 1347065; cut-off not given, nearly all actives have AC50 up to about 26 µM;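 note: cells exposed to compound for 48 hours before ATP readout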); conditions: CellTiter-Glo ATP luminescence
[4] = JHH-DIPG-1 glioma cell viability, MIPE5.0 library, CellTiter-Glo luminescence, qHTS (AID 1347067; cut-off not given, nearly all actives have AC50 up to about 26 µM;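 note: cells exposed to compound for 48 hours before readout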); conditions: JHH-DIPG-1 glioma viability, CellTiter-Glo ATP luminescence
[5] = growth inhibition of DIPG cells – cell-based, MIPE5.0 library, qHTS (AID 1347068; cut-off not given, nearly all actives have IC50 up to about 30 µM;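 for IC50: cells exposed to compound for 48 hours before viability readout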); conditions: SU-DIPG-XXV viability
[6] = viability loss with induced miR-34 in A549 – imaging, A549 dox-inducible miR-34, nuclei and caspase counts, primary screen (AID 1347080;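 active = compounds whose cell count with miR-34 switched on is under 0.7 times the count with it off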); conditions: A549 miR-34 inducible, Hoechst nuclei count, 48 h
[7] = MELAS cybrid and Rieske KO viability enhancers – cell-based, MELAS cybrids, Rieske KO mouse fibroblasts, CellTiter-Glo, primary screen (AID 1508586;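 active = mean z-score across replicates of 1.96 or higher in either the MELAS or the Rieske mutant cell line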;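 note: z relative to plate mean and SD of compound and empty wells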); conditions: low glucose
[8] = drug combination growth inhibition, ovarian cancer – cell-based, oncology-focused library, rucaparib conditional, profiling panel (AID 1508598); conditions: patient-derived ovarian cancer cells, CellTiter-Glo viability, 144 h, stronger effect = lower value
[9] = stronger effect = lower value, cell number ratio, induced over uninduced
[10] = measured here: relative caspase fold change +Dox/-Dox
[11] = measured here: total cells with miR-34 induction, stronger effect = lower value
[12] = measured here: total cells without miR-34 induction
[13] = MELAS cybrid survival, CellTiter-Glo 48 h, stronger effect = higher value
[14] = Rieske KO mouse fibroblast survival, CellTiter-Glo 72 h
[15] = at 0.000305 µM, OCI-C5x cells, with rucaparib 10 µM, 100% = cells with rucaparib alone
[16] = at 0.000305 µM, OCI-C5x cells, without rucaparib
[17] = at 0.000305 µM, OCI-P5x cells, with rucaparib 20 µM, 100% = cells with rucaparib alone
[18] = at 0.000305 µM, OCI-P5x cells, without rucaparib
[19] = at 0.00122 µM, OCI-C5x cells, with rucaparib 10 µM, 100% = cells with rucaparib alone
[20] = at 0.00122 µM, OCI-C5x cells, without rucaparib
[21] = at 0.00122 µM, OCI-P5x cells, with rucaparib 20 µM, 100% = cells with rucaparib alone
[22] = at 0.00122 µM, OCI-P5x cells, without rucaparib
[23] = at 0.00488 µM, OCI-C5x cells, with rucaparib 10 µM, 100% = cells with rucaparib alone
[24] = at 0.00488 µM, OCI-C5x cells, without rucaparib
[25] = at 0.00488 µM, OCI-P5x cells, with rucaparib 20 µM, 100% = cells with rucaparib alone
[26] = at 0.00488 µM, OCI-P5x cells, without rucaparib
[27] = at 0.0195 µM, OCI-C5x cells, with rucaparib 10 µM, 100% = cells with rucaparib alone
[28] = at 0.0195 µM, OCI-C5x cells, without rucaparib
[29] = at 0.0195 µM, OCI-P5x cells, with rucaparib 20 µM, 100% = cells with rucaparib alone
[30] = at 0.0195 µM, OCI-P5x cells, without rucaparib
[31] = at 0.0781 µM, OCI-C5x cells, with rucaparib 10 µM, 100% = cells with rucaparib alone
[32] = at 0.0781 µM, OCI-C5x cells, without rucaparib
[33] = at 0.0781 µM, OCI-P5x cells, with rucaparib 20 µM, 100% = cells with rucaparib alone
[34] = at 0.0781 µM, OCI-P5x cells, without rucaparib
[35] = at 0.313 µM, OCI-C5x cells, with rucaparib 10 µM, 100% = cells with rucaparib alone
[36] = at 0.313 µM, OCI-C5x cells, without rucaparib
[37] = at 0.313 µM, OCI-P5x cells, with rucaparib 20 µM, 100% = cells with rucaparib alone
[38] = at 0.313 µM, OCI-P5x cells, without rucaparib
[39] = at 1.25 µM, OCI-C5x cells, with rucaparib 10 µM, 100% = cells with rucaparib alone
[40] = at 1.25 µM, OCI-C5x cells, without rucaparib
[41] = at 1.25 µM, OCI-P5x cells, with rucaparib 20 µM, 100% = cells with rucaparib alone
[42] = at 1.25 µM, OCI-P5x cells, without rucaparib
[43] = at 5 µM, OCI-C5x cells, with rucaparib 10 µM, 100% = cells with rucaparib alone
[44] = at 5 µM, OCI-C5x cells, without rucaparib
[45] = at 5 µM, OCI-P5x cells, with rucaparib 20 µM, 100% = cells with rucaparib alone
[46] = at 5 µM, OCI-P5x cells, without rucaparib

CN(NC(=O)CC(=O)NN(C)C(=S)c1ccccc1)C(=S)c1ccccc1
-2.56: z-score [7, 14]
inactive: outcome [5] | fold change [6, 9] 0.813 | viability [8, 15] 121% | viability [8, 16] 108% | viability [8, 19] 135% | viability [8, 20] 131% | viability [8, 23] 143% | viability [8, 24] 129% | viability [8, 27] 151% | viability [8, 28] 131% | viability [8, 31] 140% | viability [8, 32] 122% | viability [8, 35] 126% | viability [8, 36] 133% | viability [8, 39] 125% | viability [8, 40] 123% | viability [8, 43] 128% | viability [8, 44] 121%
4660: cell count [6, 11]
1.14: fold change [6, 10]
5740: cell count [6, 12]
active: AC50 [1] 0.0186 µM | AC50 [2] 0.00934 µM | AC50 [3] 0.0186 µM | AC50 [4] 0.00525 µM | z-score [7, 13] 2.12 | viability [8, 17] 83.3% | viability [8, 18] 88% | viability [8, 21] 80.6% | viability [8, 22] 75.2% | viability [8, 25] 82.9% | viability [8, 26] 81.1% | viability [8, 29] 88.5% | viability [8, 30] 84.6% | viability [8, 33] 98.6% | viability [8, 34] 81% | viability [8, 37] 96% | viability [8, 38] 95.1% | viability [8, 41] 82.2% | viability [8, 42] 97.2% | viability [8, 45] 99% | viability [8, 46] 98%

COc1ccc(S(=O)(=O)N(CCO)c2ccccc2CN(C)C/C=C/c2ccc(Cl)cc2)cc1
active: AC50 [1] 18.6 µM | AC50 [2] 7.42 µM | AC50 [3] 16.6 µM | AC50 [4] 10.5 µM | IC50 [5] 18.6 µM

C=CC(=O)Nc1cc(Nc2nccc(-c3cn(C)c4ccccc34)n2)c(OC)cc1N(C)CCN(C)C
2830: cell count [6, 12]
2760: cell count [6, 11]
active: AC50 [1] 2.95 µM | AC50 [2] 7.42 µM | AC50 [3] 3.72 µM | AC50 [4] 2.63 µM | IC50 [5] 9.34 µM | viability [8, 17] 95.5% | viability [8, 18] 94.3% | viability [8, 41] 91.6% | viability [8, 42] 91.7% | viability [8, 43] 2.67% | viability [8, 44] 3.48% | viability [8, 45] 8.99% | viability [8, 46] 78.5%
0.432: fold change [6, 10]
inactive: fold change [6, 9] 0.975 | z-score [7, 13] -0.292 | viability [8, 15] 110% | viability [8, 16] 114% | viability [8, 19] 106% | viability [8, 20] 108% | viability [8, 21] 103% | viability [8, 22] 103% | viability [8, 23] 120% | viability [8, 24] 120% | viability [8, 25] 103% | viability [8, 26] 106% | viability [8, 27] 127% | viability [8, 28] 118% | viability [8, 29] 108% | viability [8, 30] 106% | viability [8, 31] 133% | viability [8, 32] 132% | viability [8, 33] 105% | viability [8, 34] 107% | viability [8, 35] 158% | viability [8, 36] 170% | viability [8, 37] 108% | viability [8, 38] 108% | viability [8, 39] 147% | viability [8, 40] 173%
1.23: z-score [7, 14]
